Screening results: PubChem, National Center for Advancing Translational Sciences (NCATS)
G9a inh = G9a (human) methyltransferase inhibition; G9a H3K9 monomethylation, AlphaScreen, 2 h; 8.8% of 350,000 active; Potency, µM (top dose mostly 102 µM), for the others: at the highest dose activity, negative = inhibition, hits mostly inhibitors; Q96KQ7; AID 504332; note: % is set by controls: 0 for no effect and ±100 for the full control effect; nearly all actives have a fitted effect of over 75% in size
Target sequence (Q96KQ7 913-1193 limits assumed): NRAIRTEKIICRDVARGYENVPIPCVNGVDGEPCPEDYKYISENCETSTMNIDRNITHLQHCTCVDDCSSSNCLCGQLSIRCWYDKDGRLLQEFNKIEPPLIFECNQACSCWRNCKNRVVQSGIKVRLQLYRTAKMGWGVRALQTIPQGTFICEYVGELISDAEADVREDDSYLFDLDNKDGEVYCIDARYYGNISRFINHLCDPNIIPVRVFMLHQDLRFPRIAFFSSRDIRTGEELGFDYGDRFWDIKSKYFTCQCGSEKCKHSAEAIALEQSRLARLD
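Chemiluminescent proximity detection of H3K9 monomethylation, read after 10 min bead incubation in the dark. Reaction: 20 nM G9a, 500 nM biotin-H3K9 peptide, 20 uM SAM cofactor, 2 h, room temperature, following 15 min enzyme-compound preincubation.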
Sfp PPTase inh = blocks B. subtilis Sfp PPTase activity; Q9F4F7; Biochemical Sfp PPTase activity, qHTS; Potency, µM, inactives show largest response in the series, negative = inhibition, most hits filed as inhibitors; 3.5% of 310,000 active; AID 1490;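 note: the enzyme is Sfp with the accession as filed and its product quenches rhodamine fluorescence; 0% = enzyme reaction without inhibitor and -100% = no enzyme wells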
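Fluorescence-quenching assay: 15 nM Sfp-PPTase preincubated 15 min at room temperature with compound, then 5 uM rhodamine-CoA and 12.5 uM BHQ-2-labelled YbbR peptide added. Fluorescence (ex 525/em 598 nm) read at start and after 30 min; difference gives rate.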
JMJD2A Tudor = blocks the human JMJD2A Tudor domain. AID 504339. Potency, µM (top dose mostly 114 µM), for inactives: top-dose activity change, negative = inhibition, actives largely listed as inhibitors. 4.4% of 390,000 active. AlphaScreen JMJD2A-Tudor / H3K4me3 peptide binding; note: % is set by controls: 0 for no effect and ±100 for the full control effect; nearly all actives have a fitted effect of over 50% in size
HP1b binding inh = HP1-beta chromodomain-methylated histone interaction inhibition; Potency, µM (series often up to 114 µM), inactives show top-dose activity change, negative = inhibition, usual class: inhibitors; P83916; 0.56% of 390,000 active; AlphaScreen HP1-beta / biotin-H3K9me3 peptide binding; AID 540317; note: nearly all actives have a fitted effect of over 70% in size
Target sequence (P83916 whole entry, looked up): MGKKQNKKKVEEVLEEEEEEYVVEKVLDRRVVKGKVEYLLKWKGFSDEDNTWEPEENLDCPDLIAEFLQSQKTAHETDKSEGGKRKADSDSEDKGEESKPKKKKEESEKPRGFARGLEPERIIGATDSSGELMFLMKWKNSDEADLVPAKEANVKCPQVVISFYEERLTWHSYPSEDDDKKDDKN
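HP1-beta protein (50 nM final) preincubated 30 min at room temperature with biotinylated H3(1-18)K9me3 peptide (50 nM) in PBS pH 7.4, 0.01% Tween-20, then compound added for 30 min. AlphaScreen streptavidin donor/nickel chelate acceptor beads (10 ug/mL final), 30 min dark, luminescence read.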
BAZ2B inh = BAZ2B (human) inhibition; AlphaScreen BAZ2B-H3K14Ac peptide displacement; Potency, µM (titrated, usually from 114 µM), inactives show at the highest dose activity change, negative = inhibition, usual class: inhibitors; Q9UIF8; 4.4% of 360,000 active; note: % is set by controls: 0 for no effect and ±100 for the full control effect; nearly all actives have a fitted effect of over 60% in size
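Compounds, titrated to a top concentration of 110 uM, were incubated 30 min at room temperature with preformed BAZ2B/acetyl-K14 H3 peptide complex (50 nM each). Proximity signal was measured by AlphaScreen after 20 min with beads.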
* hit, by the source's call; ? = inconclusive; · = no result given; [ ] = remark or other dose. In the library only some 12% were active in any assay of this set; here they are far more common. Calls come from the whole dose curve; as a rule, active = well fitted curve in the direction sought with a large enough effect; inconclusive = small, poorly fitted or top-dose-only effect, or another doubt; inactive = no such curve, though single readings can be large; an effect the other way counts as inactive or inconclusive. Potency is the fitted concentration of half-maximal effect.

SMILES	G9a inh	Sfp PPTase inh	JMJD2A Tudor	HP1b binding inh	BAZ2B inh
CCN(CC)c1cc(C)nc2nc(-c3ccc(C)cc3)nn12	-10%[59 µM]	·	-20%	16%	-10%
Cc1ccc(/C=N/N2CCN(Cc3ccccc3)CC2)o1	20µM*	-25%	-33%	-2%	?
COc1ccc(-c2cc3c(=O)n(CC(=O)Nc4ccc(C(C)=O)cc4)ncn3n2)cc1	32%	9%	5%	37%	-3%
Cc1sc2ncnc(N3CCC(C(=O)Nc4ccc(S(N)(=O)=O)cc4)CC3)c2c1C	?	·	-25%	11%	-5%
O=[N+]([O-])c1cccc(CN(CCO)Cc2ccccc2)c1	·	-27%	-23%	4%	-6%
Cc1cc(C)n2nc(SCc3cc(=O)oc4cc(O)ccc34)nc2n1	?	-15%	·	·	50µM*
O=C(NCc1ccc2[nH]c3c(c2c1)CCCC3)c1ccc(S(=O)(=O)N2CCOCC2)cc1	40µM*	2%	-35%	-7%	?
CCOc1ccc(CNS(=O)(=O)c2ccc3[nH]c4c(c3c2)CCCC4)cc1OC	?	·	?	?	45µM*
CC(C)CSc1oc(-c2ccco2)nc1S(=O)(=O)c1ccccc1	35µM*	-6%	4%	63%	-20%
O=C(CCNC(=O)c1ccc([N+](=O)[O-])cc1)Nc1cccc(S(=O)(=O)N2CCCCCC2)c1	-8%[2.33 µM]	·	-29%	4%	56µM*
O=C(O)c1ccccc1C(=O)Nc1cccc([N+](=O)[O-])c1	-6%	14%	-6%	38%	3%
COc1ccc(C2Nc3ccccc3C(=O)N2CCO)cc1COc1ccc(NC(C)=O)cc1 (stereo not drawn)	·	·	79µM*	·	·
O=C1C=C(N(CCO)Cc2ccccc2)c2ccccc2C1=O	50µM*	2%	-35%	?	?
Cc1ccc2nc(-c3cccnc3)oc2c1	49%[12.7 µM]	10%	-14%[57.1 µM]	23%	8%
NC(=O)/C(=C\c1ccco1)NC(=O)c1ccc(Br)o1	·	·	0%	8%	·
CCOc1ccc(S(=O)(=O)N(CC(=O)Nc2cccnc2)c2ccccc2)cc1	-28%[59 µM]	·	-6%	42%	-13%
Cc1ccc(Cl)cc1N1CCN(C(=O)c2ccc(CS(=O)c3ccccc3)o2)CC1 (stereo not drawn)	?	·	-16%	23%	-27%
O=C(O)c1ccc(S(=O)(=O)c2ccc(Sc3ccc(C(=O)O)c(C(=O)O)c3)cc2)cc1	45µM*	4%	-14%	16%	50µM*
O=C(NC(=S)N1CCCCC1)c1csc([N+](=O)[O-])c1	25µM*	-3%	-13%	-21%	-32%
N#Cc1nc(COc2ccc(Cl)cc2Cl)oc1N1CCN(c2ccccc2)CC1	-2%[2.33 µM]	22%	-35%	-6%	?
Cc1ccc(Cl)cc1NC(=O)C[n+]1ccc(Cc2ccc([N+](=O)[O-])cc2)cc1	25µM*	45µM*	?	21%	-4%
Cc1ccccc1CN1c2ccccc2-c2nc(SCC(=O)NCCc3ccccc3)ncc2S1(=O)=O	2%[59 µM]	·	-5%	23%	-1%
COC(=O)c1ccc(C2/C(=C(/O)c3ccc4c(c3)CC(C)O4)C(=O)C(=O)N2Cc2ccncc2)cc1 (stereo not drawn)	45µM*	15%	-21%	61%	?
COCCCN(C(=O)c1cc(-c2ccco2)nc2ccccc12)c1c(N)n(Cc2ccccc2)c(=O)[nH]c1=O	45µM*	·	?	-12%	?
O=C(N/N=C\c1cc([N+](=O)[O-])ccc1N1CCOCC1)c1ccccn1	?	45µM*	-16%	21%	-18%
SMILES	G9a inh	Sfp PPTase inh	JMJD2A Tudor	HP1b binding inh	BAZ2B inh
O=C1CC(c2ccccc2)n2nc(N3C(=O)c4ccccc4C3=O)nc2N1 (stereo not drawn)	-9%[59 µM]	5%	-8%	29%	3%
COc1ccc(C(=O)C/C(=C\C(=O)c2ccc(C)cc2)c2ccccc2)cc1	6%	9%	3%	42%	7%[57.1 µM]
C=CCNC(=O)CN(c1ccccc1OCC)S(=O)(=O)c1ccc(C)cc1	-32%[59 µM]	10%	4%	34%	0%
CC(C)(C)NC(=O)COc1ccc(CNCc2cccnc2)cc1	-37%	4%	89µM*	35%	?
COc1ccc(CCN(C)C(=O)CSc2nnc(C3CC3)n2N)cc1OC	40µM*	·	-1%	28%	-5%
c1ccc(CN2CCC3(CC2)Nc2ccccc2S3)cc1	-40%[59 µM]	79µM*	?	-11%	?
CC(=O)/C(=N\Nc1ccc(C)cc1)N1CCOCC1	28µM*	-6%	-17%	15%	-1%
O=C(Nc1ccc(C(=O)N2CCCc3ccccc32)cc1)c1cccs1	29%	-9%	100µM*	9%	-3%
CCc1cccc(C)c1NC(=O)CCCn1c(=O)c2cccn2c2cccnc21	66%	21%	-5%	2%	-14%
CC(=O)Nc1ccc(OCC(O)Cn2ccnc2C)cc1 (stereo not drawn)	-2%	23%	-8%	45%	-12%
CN(C(=O)COC(=O)CSc1ccc([N+](=O)[O-])cc1)c1ccccc1	-25%[59 µM]	·	79µM*	?	-1%
O=C(Nc1ccc(Cl)c([N+](=O)[O-])c1)c1cnccn1	-10%[59 µM]	0%	?	5%	50µM*
CN1CCN(c2ncc3nc(-c4cccs4)c(=O)n(Cc4ccc(F)cc4)c3n2)CC1	18%[0.501 µM]	?	·	·	·
Cc1ccc(NC(=O)C2CCN(c3nc4ccccc4nc3C(F)(F)F)CC2)cc1C	12%[59 µM]	·	-16%	-7%	5%
O=C(CN1C(=O)c2ccccc2S1(=O)=O)NC(Nc1ccccc1F)C(Cl)(Cl)Cl (stereo not drawn)	-29%	18%	-23%	-14%	15%
CC1CCN(S(=O)(=O)c2ccc3ncn(CC(=O)Nc4ccccc4C(F)(F)F)c(=O)c3c2)CC1	-25%[59 µM]	·	-15%	12%	-6%
CCCn1c(SCC(=O)Nc2cccc(F)c2)nc(O)cc1=O	-3%[2.33 µM]	·	-5%	32%	6%
O=C(CSc1ccc([N+](=O)[O-])cn1)Nc1ccc2c(c1)OCCO2	?	-6%	-23%	20%	?
CCOC(=O)Oc1c(OC)cc(C(=O)O[C@@H]2C[C@@H]3CN4CCc5c([nH]c6cc(OC)ccc56)[C@H]4C[C@@H]3[C@H](C(=O)OC)[C@H]2OC)cc1OC	8.9µM*	·	?	11%	?
O=C(NNc1nc(N2CCOCC2)nc(N2CCOCC2)n1)c1ccccc1	·	·	-5%	34%	·
Cc1c(C(=O)Nc2ccc(Cl)cc2)c2ccccn2c1CCc1ccncc1	14µM*	-7%	-21%	19%	-33%
